Source: the supplement of paper PMC7669877
± gives the uncertainty stated by the source.

System: Candidatus Liberibacter solanacearum in potato hairy roots
Test: relative CLso titer (% of untreated control); higher = less inhibition of bacterial titer
Details: 10 µM; 72 h
Method: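 Primary screen of ~220 Spectrum collection (MicroSource) compounds at 10 µM (0.1% DMSO) on Candidatus Liberibacter solanacearum-infected potato hairy roots in multi-well plates (Gamborg B-5 medium, vacuum infiltrated, 21 °C, dark, 72 h). CLso titer was measured by qPCR of 16S rDNA normalised to potato RPL2 (2^-ddCq), pairwise-standardised against untreated controls, averaged over two biological replicates and expressed as % of untreated.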

Structure (SMILES) | relative CLso titer [%]
CO[C@@]12[C@H](COC(N)=O)C3=C(C(=O)C(C)=C(N)C3=O)N1C[C@@H]1N[C@@H]12 | 85 ± 10
CC(C(=O)O)c1cccc(C(=O)c2ccccc2)c1 (centres undefined) | 132 ± 34
Oc1ccc(Cl)c2cccnc12 | 36.8 ± 11
O=C(O)c1ccccc1C(=O)Nc1ccc(S(=O)(=O)Nc2nccs2)cc1 | 102 ± 3.3
CN(C)CCOC(C)(c1ccccc1)c1ccccn1 (centres undefined) | 109 ± 7.3
Cc1cccc(Nc2ccccc2C(=O)O)c1C | 98.7 ± 20
Cn1c(=O)c2c(ncn2C)n(C)c1=O | 42.2 ± 4.3
COc1ccc(C[C@H](N)C(=O)N[C@H]2[C@@H](O)[C@H](n3cnc4c(N(C)C)ncnc43)O[C@@H]2CO)cc1 | 91.8 ± 5.9
CCOC(=O)CCC(=O)O[C@H]1[C@H](O[C@@H]2[C@@H](C)[C@H](O[C@H]3C[C@@](C)(OC)[C@@H](O)[C@H](C)O3)[C@@H](C)C(=O)O[C@H](CC)[C@@](C)(O)[C@H](O)[C@@H](C)C(=O)[C@H](C)C[C@@]2(C)O)O[C@H](C)C[C@@H]1N(C)C | 169 ± 3.5
CC(=O)O[C@]1(C(C)=O)CC[C@H]2[C@@H]3C=C(Cl)C4=CC(=O)[C@@H]5C[C@@H]5[C@]4(C)[C@H]3CC[C@@]21C | 114 ± 4.7
CNCCCN1c2ccccc2CCc2ccccc21 | 144 ± 1.5
CCN(CC)CCNC(=O)COc1ccc(OC)cc1 | 93.2 ± 2.3
CN(C)CCOC(c1ccccc1)c1ccccc1 | 55.8 ± 26
CCC[C@@H]1C[C@@H](C(=O)N[C@@H]([C@H]2O[C@H](SC)[C@H](O)[C@@H](O)[C@H]2O)[C@H](C)Cl)N(C)C1 | 80.1 ± 32
COC(=O)Nc1nc2cc(C(=O)c3ccccc3)ccc2[nH]1 | 84 ± 10
C1CCN2C[C@@H]3C[C@@H](CN4CCCC[C@@H]34)[C@H]2C1 | 93.9 ± 8
COC1=CC(=O)C[C@@H](C)[C@]12Oc1c(Cl)c(OC)cc(OC)c1C2=O | 67.3 ± 13

Structure (SMILES) | relative CLso titer [%]
CC1=C(/C=C/C(C)=C/C=C/C(C)=C\C(=O)O)C(C)(C)CCC1 | 80.8 ± 13
O=C(N[C@H](CO)[C@H](O)c1ccc([N+](=O)[O-])cc1)C(Cl)Cl | 57.2 ± 12
O=C1c2cccc(O)c2C(=O)c2c(O)cccc21 | 82.5 ± 46
Nc1ncnc2c1ncn2[C@@H]1O[C@H](CO)[C@@H](O)[C@H]1O | 51.4 ± 22
CC(C)(Sc1cc(C(C)(C)C)c(O)c(C(C)(C)C)c1)Sc1cc(C(C)(C)C)c(O)c(C(C)(C)C)c1 | 102 ± 13
COc1cc(NS(=O)(=O)c2ccc(N)cc2)nc(OC)n1 | 96 ± 21
COc1cc(CNC(=O)CCCC/C=C/C(C)C)ccc1O | 130 ± 4.3
CCC(=O)O[C@H]1[C@H](O[C@@H]2[C@@H](C)[C@H](O[C@H]3C[C@@](C)(OC)[C@@H](O)[C@H](C)O3)[C@@H](C)C(=O)O[C@H](CC)[C@@](C)(O)[C@H](O)[C@@H](C)C(=O)[C@H](C)C[C@@]2(C)O)O[C@H](C)C[C@@H]1N(C)C | 108 ± 26
COc1ccc([C@H]2COc3c(ccc(O)c3OC)C2)c(OC)c1O | 35.5 ± 2.5
COc1ccc(C(=O)c2ccccc2O)c(O)c1 | 86.9 ± 3.5
Nc1ccc(S(=O)(=O)Nc2cnc3ccccc3n2)cc1 | 80.23 ± 0.64
CCCCCCCCNC(C)C(O)c1ccc(SC(C)C)cc1 (centres undefined) | 80.3 ± 5.9
CCN(CCCCOC(=O)c1ccc(OC)c(OC)c1)C(C)Cc1ccc(OC)cc1 (centres undefined) | 94.6 ± 34
O=C(Oc1ccccc1C(=O)O)c1ccccc1O | 124 ± 42
CC1(C)OC(=O)NC1=O | 65.8 ± 3.9
CN(C)CCC=C1c2ccccc2COc2ccccc21 | 88.8 ± 1.1
CN1CCC[C@@H]1CCO[C@](C)(c1ccccc1)c1ccc(Cl)cc1 | 44.3 ± 12
